Measured values as given in PubChem BioAssay.
Activity calls are given as the source filed them. Unless noted, how the calls were made is not given here.

Key:
[1] = compound effects on lung adenocarcinoma cell viability – A549, calcein-AM fluorescence, 48 h, basal, profiling panel (AID 1162); details: higher = more signal; further: test concentration not given here
[2] = compound effects on differentiated 3T3-L1 adipocyte viability – cell-based, 3T3-L1 adipocytes, calcein-AM fluorescence, 48 h, basal, profiling panel (AID 1163); details: 3T3-L1 adipocytes viability, higher = more signal; further: test concentration not given here
[3] = compound effects on hepatocellular carcinoma cell viability – HepG2, calcein-AM fluorescence, 48 h, basal, profiling panel (AID 1164); details: higher = more signal; further: test concentration not given here
[4] = compound effects on multiple myeloma cell viability – MM1S, calcein-AM fluorescence, 48 h, basal, profiling panel (AID 1165); details: higher = more signal;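 further: viability of MM1S multiple myeloma cells under basal unstimulated conditions; test concentration not given here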
[5] = calcein-AM signal in unstimulated myeloma cells – cell-based, calcein-AM fluorescence, 48 h, PK04 Diversity Set, profiling panel (AID 1166); details: RPMI8226 myeloma viability, higher = more signal;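 further: cells grown under basal conditions without added stimulus; test concentration not given here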
[6] = JC-1 mitochondrial signal, unstimulated HepG2 cells – cell-based, JC-1 fluorescence, 24 h, 100 nL compound, profiling panel (AID 1167); details: HepG2 mitochondrial potential, higher = more signal; further: test concentration not given here
[7] = JC-1 mitochondrial signal, unstimulated adipocytes – cell-based, JC-1 fluorescence, 3T3-L1 adipocytes, 24 h, 100 nL compound, profiling panel (AID 1168); details: JC-1 mitochondrial fluorescence, higher = more signal, called active from +8 up or from −8 down; further: test concentration not given here
[8] = JC-1 mitochondrial signal, unstimulated myeloma cells – cell-based, JC-1 fluorescence, RPMI8226, 24 h, 100 nL compound, profiling panel (AID 1169); details: JC-1 mitochondrial potential fluorescence, higher = more signal; further: test concentration not given here
[9] = JC-1 mitochondrial signal, unstimulated MM1S myeloma – cell-based, JC-1 fluorescence, 24 h, 100 nL compound, profiling panel (AID 1170); details: MM1S mitochondrial potential, higher = more signal; further: test concentration not given here
[10] = resazurin metabolic signal in A549 cells – cell-based, resazurin fluorescence, 24 h, PK04 Diversity Set, profiling panel (AID 1171); details: A549 viability, higher = more signal, called active from +8 up or from −8 down; further: test concentration not given here
[11] = resazurin metabolic signal in HepG2 cells – cell-based, resazurin fluorescence, 24 h, PK04 Diversity Set, profiling panel (AID 1172); details: HepG2 viability, higher = more signal; further: test concentration not given here
[12] = budding yeast growth changes without added modifier – OD600, strain BY4716, 24 h, basal condition, primary screen (AID 1173); details: S. cerevisiae BY4716 growth, OD600, 24 h; higher = more signal, called active from +8 up or from −8 down
[13] = viability profiling in MM1S myeloma cells – cell-based, resazurin fluorescence, basal, 24 h, PK04 Diversity Set, profiling panel (AID 1174); details: higher = more signal, called active from +8 up or from −8 down; further: test concentration not given here
[14] = target: Dihydroorotate dehydrogenase (quinone), mitochondrial (Plasmodium falciparum (isolate 3D7)) (UniProt Q08210); assay: inhibition of P. falciparum DHODH – biochemical, C-terminal His tag, absorbance 600 nm, primary screen (AID 1175); details: PfDHODH enzyme, DCIP absorbance 600 nm; higher = more signal, called active from +8 up or from −8 down;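 further: recombinant parasite enzyme with a five histidine tag at its C terminus; test concentration not given here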
[15] = inhibition of PAO1 biofilm formation – strain PAO1, LB-PBS medium, absorbance 600 nm, primary screen (AID 1176); further: test concentration not given here; details: P. aeruginosa PAO1 growth/biofilm, A600, 12 h; higher = more signal
[16] = growth modulation of vineyard yeast isolate – strain RM11-1a, OD600, basal, 24 h, primary screen (AID 1177);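 further: cultures grown under basal conditions with no added stressor; test concentration not given here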; details: S. cerevisiae RM11-1a growth, OD600, 24 h; higher = more signal, called active from +8 up or from −8 down
[17] = growth of efflux-deficient E. coli DRC39 – strain DRC39, OD650, 24 h, E. coli filamentation inducers, primary screen (AID 1178);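 further: growth measured as culture turbidity by optical density at 650 nm; test concentration not given here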; details: E. coli DRC39 acrAB, higher = more signal, called active from +8 up or from −8 down
[18] = growth of efflux-deficient E. coli DRC39 – strain DRC39, OD650, 48 h, E. coli filamentation inducers, primary screen (AID 1179);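 further: screen aims at cell division blockers that make cells filament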; details: E. coli DRC39 delta-acrAB growth, higher = more signal, called active from +8 up or from −8 down
[19] = viability profiling in RPMI8226 myeloma cells – cell-based, resazurin fluorescence, basal, 24 h, PK04 Diversity Set, profiling panel (AID 1180); details: higher = more signal;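 further: RPMI8826 multiple myeloma cell line at 5000 cells per well; test concentration not given here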
[20] = target: E3 ubiquitin-protein ligase XIAP (Homo sapiens) (UniProt P98170); assay: small molecules binding XIAP protein – biophysical, small-molecule microarray, fluorescence 635 nm, primary screen (AID 1181); details: higher = more signal;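 further: score merges 667 nm emission and signal to noise over triplicate slides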
E3 ubiquitin-protein ligase XIAP (Homo sapiens), sequence (P98170 whole entry, looked up): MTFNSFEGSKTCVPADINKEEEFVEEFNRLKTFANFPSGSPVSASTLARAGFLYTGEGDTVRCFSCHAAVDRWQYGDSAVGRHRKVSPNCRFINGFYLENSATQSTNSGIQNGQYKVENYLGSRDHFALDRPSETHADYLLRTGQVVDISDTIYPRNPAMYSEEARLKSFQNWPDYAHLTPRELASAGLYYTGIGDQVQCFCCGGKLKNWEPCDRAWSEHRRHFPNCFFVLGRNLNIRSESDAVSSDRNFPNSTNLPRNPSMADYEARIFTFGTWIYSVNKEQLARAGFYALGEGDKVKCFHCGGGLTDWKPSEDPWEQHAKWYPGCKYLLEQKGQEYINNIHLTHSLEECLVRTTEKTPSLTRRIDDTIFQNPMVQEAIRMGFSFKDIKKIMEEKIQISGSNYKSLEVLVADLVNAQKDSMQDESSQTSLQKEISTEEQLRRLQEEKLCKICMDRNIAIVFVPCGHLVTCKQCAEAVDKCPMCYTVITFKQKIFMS

Dihydroorotate dehydrogenase (quinone), mitochondrial (Plasmodium falciparum (isolate 3D7)), sequence (Q08210 whole entry, looked up): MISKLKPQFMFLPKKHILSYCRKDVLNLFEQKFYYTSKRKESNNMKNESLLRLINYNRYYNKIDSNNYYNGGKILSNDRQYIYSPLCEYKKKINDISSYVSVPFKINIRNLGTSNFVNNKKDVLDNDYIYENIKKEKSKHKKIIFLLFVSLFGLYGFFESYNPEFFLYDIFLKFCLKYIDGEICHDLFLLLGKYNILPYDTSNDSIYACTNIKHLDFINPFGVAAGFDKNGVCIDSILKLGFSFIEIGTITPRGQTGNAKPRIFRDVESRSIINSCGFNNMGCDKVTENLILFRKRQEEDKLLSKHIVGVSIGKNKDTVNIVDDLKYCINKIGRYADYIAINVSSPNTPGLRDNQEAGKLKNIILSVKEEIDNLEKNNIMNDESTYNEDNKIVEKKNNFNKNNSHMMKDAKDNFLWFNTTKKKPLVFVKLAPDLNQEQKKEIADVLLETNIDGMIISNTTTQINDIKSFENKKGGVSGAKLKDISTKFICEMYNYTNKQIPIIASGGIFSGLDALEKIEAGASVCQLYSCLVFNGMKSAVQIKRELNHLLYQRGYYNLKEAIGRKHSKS

Row | SMILES | z-score [1] | z-score [2] | z-score [3] | z-score [4] | z-score [5] | z-score [6] | z-score [7] | z-score [8] | z-score [9] | z-score [10] | z-score [11] | z-score [12] | z-score [13] | composite z-score [14] | z-score [15] | z-score [16] | z-score [17] | z-score [18] | z-score [19] | composite z-score [20]
1 | CC(C)[Si](C#C[Si](C(C)C)(C(C)C)C(C)C)(O[C@H](C)c1cn(Cc2cccc(Cl)c2)nn1)C(C)C | 1.85 | -0.667 | 1.12 | 0.673 | 0.133 | 1.37 | 0.159 (inactive) | -0.0288 | 0.238 | 1.15 (inactive) | 0.205 | 0.916 (inactive) | 1.77 (inactive) | 0.621 (inactive) | 0.444 (inactive) | 0.0575 (inactive) | 2.07 (inactive) | 1.52 (inactive) | 1.68 | -0.205
2 | COCCOC(=O)N1C(=O)[C@@]2(c3cc(C#CCCO)ccc31)[C@H](c1ccc(OCCO)cc1)N1[C@H](c3ccccc3)[C@H](c3ccccc3)OC(=O)[C@H]1[C@@H]2C(=O)N1CCc2cc(OC)c(OC)cc2C1 | -0.874 | 0.586 | 0.863 | 0.541 | 0.263 | -0.0698 | 1.79 (inactive) | -0.299 | -1.48 | -0.533 (inactive) | -0.398 | 1.28 (inactive) | -1.24 (inactive) | -1.02 (inactive) | 1.64 (inactive) | 3.35 (inactive) | 0.154 (inactive) | 0.554 (inactive) | 0.908 | -0.102
3 | CC(C)CCC[C@@H](C)[C@H]1CC[C@@]2(C)C3=C(CC[C@]12C)[C@@]1(C)CC[C@H](OC(=O)c2ccc(N)cc2)C(C)(C)C1CC3 (stereo not given in full) | 1.22 | 0.187 | 1.06 | -0.169 | 0.814 | 0.703 | 0.335 (inactive) | -0.064 | -0.0494 | -0.16 (inactive) | -0.322 | -0.863 (inactive) | 0.467 (inactive) | -2.03 (inactive) | 0.589 (inactive) | -2.11 (inactive) | 0.965 (inactive) | 1.16 (inactive) | 0.826 | 0.45
4 | CCCC=C(CCC)[C@@H](NC(=O)Cc1ccccc1)c1ccc(C(=O)OC)cc1 | -0.988 | -0.735 | -0.512 | -2.42 | -0.513 | -1.59 | -1.7 (inactive) | -0.566 | -2.09 | -0.712 (inactive) | -0.704 | 0.951 (inactive) | -1.14 (inactive) | -0.831 (inactive) | 0.964 (inactive) | 1.49 (inactive) | 0.276 (inactive) | 0.543 (inactive) | -0.702 | 0.11
5 | CC(C)(C)N1CC=CC23O[C@@H]4C=CCCOC(=O)C4[C@H]2C(=O)N(CCCO)[C@@H]3C1=O (stereo not given in full) | 0.28 | 1.75 | 0.15 | -0.685 | -0.783 | -1.26 | 0.514 (inactive) | 0.846 | -0.0658 | -1.22 (inactive) | -0.884 | -0.434 (inactive) | -1.12 (inactive) | -3.53 (inactive) | -0.193 (inactive) | 0.605 (inactive) | -1.23 (inactive) | -1.27 (inactive) | -1.15 | -0.263
6 | COc1ccc([Si](C)(C)[C@@H]2[C@@H](CCO)O[C@]3(C(=O)N(Cc4cccc(N5C(=O)COc6ccccc65)c4)c4ccccc43)[C@H]2C)cc1 | -2.03 | 0.574 | -4.17 | -2.95 | -4.16 | -0.527 | 0.351 (inactive) | -1.09 | -1.7 | -2.6 (inactive) | -2.07 | 0.967 (inactive) | -3.29 (inactive) | 0.737 (inactive) | 1.3 (inactive) | 4.05 (inactive) | 0.775 (inactive) | 0.295 (inactive) | -3.26 | 0.0424
7 | C=CCNC(=O)[C@H]1[C@@H]2C(=O)O[C@@H](c3ccccc3)[C@@H](c3ccccc3)N2[C@@H](c2ccc(OCCO)cc2)[C@]12C(=O)N(C(=O)OCCOC)c1ccc(C#CC3=CCCCC3)cc12 | -0.906 | 0.968 | -0.546 | -1.96 | -2.49 | -0.609 | 2.06 (inactive) | -0.753 | -1.05 | 0.248 (inactive) | 0.293 | 0.567 (inactive) | -0.344 (inactive) | -0.91 (inactive) | 2.06 (inactive) | 1.45 (inactive) | -0.178 (inactive) | 0.215 (inactive) | 0.136 | -0.0727
8 | CC(C)C[C@@H]1NC(=O)[C@@]23C(=O)N[C@@H](Cc4ccccc4)C2[C@H](C)[C@@]2(C)O[C@H]2C3/C=C/C/C=C\CNC(=O)[C@@H]2CCCN2C1=O (stereo not given in full) | -0.486 | 0.0971 | -0.809 | -0.641 | 0.219 | -0.00843 | 0.568 (inactive) | 0.548 | -0.491 | -0.023 (inactive) | -0.462 | -0.47 (inactive) | 0.17 (inactive) | -0.487 (inactive) | 0.577 (inactive) | -0.0014 (inactive) | -0.536 (inactive) | -0.146 (inactive) | -0.39 | -0.207
